Laboratory results taken from PubChem BioAssay (NCATS).
Records with an inconclusive call do not appear. Calls of active or inactive are those of the source. The call rests on the fitted dose curve; in most records, active means well fitted curve in the direction sought with a large enough effect; inconclusive means small, poorly fitted or top-dose-only effect, or another doubt; inactive means no such curve, though single readings can be large; an effect the other way counts as inactive or inconclusive.

Assays:
[1] = Quantitative highthroughput screen to assess conditional lethalithy of NOMO1 cells grown in RPMI1640 with untreated serum (RPMI+s) (AID 1963876); further: nearly all actives have a fitted effect of over 35% in size
Summary of the method: (§1)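 Each medium arm—HPLM with 10% dialyzed FBS, or RPMI1640 with 5 mM glucose and 10% untreated or dialyzed FBS—was screened against an 11-point, 3-fold compound titration for 48 h at 37 °C, with CellTiter-Glo luminescence as endpoint.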

[2] = Quantitative highthroughput screen to assess conditional lethalithy of NOMO1 cells grown in RPMI1640 with dialyzed fetal bovine serum (RPMI+ds) (AID 1963877); further: nearly all actives have a fitted effect of over 30% in size; on viability: series mostly up to about 46 µM
Summary of the method: as §1

[3] = Quantitative highthroughput screen to assess conditional lethalithy of NOMO1 cells grown in Human Plasma-Like Medium with dialyzed fetal bovine serum (HPLM+ds) (AID 1963878); further: nearly all actives have a fitted effect of over 35% in size
Summary of the method: as §1

[4] = Quantitative highthroughput screen to assess conditional lethalithy of P12 Ichikawa cells grown in Human Plasma-Like Medium with dialyzed fetal bovine serum (HPLM+ds) (AID 1963879); settings: Potency: viability; further: nearly all actives have a fitted effect of over 35% in size; on viability: series mostly up to about 46 µM
Summary of the method: as §1

[5] = Quantitative highthroughput screen to assess conditional lethalithy of P12 Ichikawa cells grown in RPMI1640 with dialyzed fetal bovine serum (RPMI+ds) (AID 1963880); settings: Potency: P12-Ichikawa viability; further: nearly all actives have a fitted effect of over 35% in size
Summary of the method: as §1

[6] = Quantitative highthroughput screen to assess conditional lethalithy of P12 Ichikawa cells grown in RPMI1640 with untreated serum (RPMI+s) (AID 1963881); settings: Potency: viability; further: nearly all actives have a fitted effect of over 35% in size; on viability: series mostly up to about 46 µM
Summary of the method: as §1

[7] = Quantitative highthroughput screen to assess conditional lethalithy of SEM cells grown in Human Plasma-Like Medium with dialyzed fetal bovine serum (HPLM+ds) (AID 1963882); further: nearly all actives have a fitted effect of over 35% in size; on viability: series mostly up to about 46 µM
Summary of the method: as §1

[8] = Quantitative highthroughput screen to assess conditional lethalithy of SEM cells grown in RPMI1640 with unreated serum (RPMI+s) (AID 1963883); further: nearly all actives have a fitted effect of over 35% in size
Summary of the method: as §1

[9] = Quantitative highthroughput screen to assess conditional lethalithy of SEM cells grown in RPMI1640 with dialyzed fetal bovine serum (RPMI+ds) (AID 1963884); further: nearly all actives have a fitted effect of over 35% in size; on viability: series mostly up to about 46 µM
Summary of the method: as §1

Measured: Potency
Potency means the concentration at half of the fitted maximal effect.

CCOc1cc2ncc(C#N)c(Nc3ccc(F)c(Cl)c3)c2cc1NC(=O)C=CCN(C)C
active: [1] 16.6 µM | [2] 7.43 µM | [3] 4.69 µM | [4] 3.72 µM | [5] 5.26 µM | [6] 5.26 µM | [7] 1.32 µM | [8] 0.418 µM

O=C(NNC(=O)c1ccc(CNS(=O)(=O)c2ccc(F)c(Cl)c2)cc1)c1ccccc1
not listed: [9]
inactive: all other assays above

NC(=O)c1ncn([C@@H]2O[C@H](CO)[C@@H](O)[C@@H]2O)c1N
active: [7] 18.7 µM
not listed: [8] | [9]
inactive: all other assays above

CCCCC(C=O)NC(=O)C(CC(C)C)NC(=O)OCc1ccccc1 (stereo not given)
inactive: [1] | [2] | [3] | [4]

Cc1c(-c2cccc3c(CCCOc4cccc5ccccc45)c(C(=O)O)n(Cc4cccnc4)c23)c(COc2ccc(N3CCN([S+](=O)([O-])N(C)C)CC3)cc2)nn1C
not listed: [7] | [8] | [9]
inactive: all other assays above

NC(=O)c1nnn(Cc2cc(Cl)c(C(=O)c3ccc(Cl)cc3)c(Cl)c2)c1N
inactive: [1] | [2] | [3]

CCC=CC[C@H]1C(=O)CC[C@@H]1CC(=O)OC
inactive: [1] | [2] | [3] | [4] | [5]

O=C(NCc1ccccc1)[C@H](Cc1ccccc1)NC(=O)[C@@H]1O[C@@H]1C(=O)NCCc1ccc(O)cc1
not listed: [8] | [9]
inactive: all other assays above

CCCCCCCc1ccc(CCc2cccc(O)c2C(=O)O)cc1
not listed: [7] | [8] | [9]
inactive: all other assays above

CO[C@H]1/C=C\O[C@@]2(C)Oc3c(C)c(O)c4c(O)c(c(C=NN5CCN(C6CCCC6)CC5)c(O)c4c3C2=O)NC(=O)C(C)=CC=C[C@H](C)[C@H](O)[C@@H](C)[C@@H](O)[C@@H](C)[C@H](OC(C)=O)[C@H]1C
active: [1] 1.66 µM | [2] 2.64 µM | [3] 2.35 µM | [4] 2.64 µM | [5] 2.64 µM

C[C@H]1[C@H](NC(=O)C(=NOC(C)(C)C(=O)O)c2csc(N)n2)C(=O)N1S(=O)(=O)O
not listed: [9]
inactive: all other assays above

Cc1nn(C)c2c1C(c1ccc(C(F)(F)F)cc1)C(C#N)=C(N)O2 (stereo not given)
not listed: [7] | [8] | [9]
inactive: all other assays above

OCCn1cc(-c2ccc3c(c2)CCC3=NO)c(-c2ccncc2)n1
not listed: [9]
inactive: all other assays above

Nc1ncnc2c1ncn2[C@@H]1O[C@H](CO)C[C@@H]1O
not listed: [7] | [8] | [9]
inactive: all other assays above

CC(=O)N1CCN(c2ccc(OC[C@H]3CO[C@](Cn4ccnc4)(c4ccc(Cl)cc4Cl)O3)cc2)CC1
inactive: [1] | [2] | [3]

COc1cc(C=CC(=O)O)ccc1O
not listed: [9]
inactive: all other assays above

CCN1CCN(C(=O)N[C@H](C(=O)N[C@@H]2C(=O)N3C(C(=O)O)=C(CSc4nnnn4C)CS[C@@H]23)c2ccc(O)cc2)C(=O)C1=O
inactive: all assays above

Cc1ccc([N+](=O)[O-])cc1S(=O)(=O)N(C)N=Cc1cnc2ccc(Br)cn12
active: [1] 0.0935 µM | [2] 0.105 µM | [3] 0.0526 µM | [4] 0.166 µM | [5] 0.132 µM | [6] 0.132 µM | [7] 0.059 µM | [8] 0.0662 µM

COc1cccc2c1C(=O)c1c(O)c3c(c(O)c1C2=O)C[C@@](O)(C(C)=O)C[C@H]3O[C@H]1C[C@H](N)[C@H](O)[C@H](C)O1
active: [1] 0.264 µM | [2] 0.235 µM | [3] 0.264 µM | [4] 0.264 µM | [5] 0.209 µM | [6] 0.209 µM | [7] 0.0833 µM | [8] 0.0469 µM | [9] 0.0833 µM

CC(=NNC(=S)N1CCC1)c1ccccn1
active: [1] 0.0083 µM | [2] 0.0053 µM | [3] 0.0047 µM | [4] 0.0053 µM | [5] 0.0066 µM | [6] 0.0059 µM | [7] 0.0026 µM | [8] 0.0033 µM | [9] 0.0021 µM

CC=C(C(=CC)c1ccc(O)cc1)c1ccc(O)cc1
not listed: [8] | [9]
inactive: all other assays above
